CYP2C19 activ: human CYP2C19 activators, primary screen, biochemical, luminescence. Cytochrome P450 2C19 (Homo sapiens), P33261. recombinant CYP2C19, luciferin-H EGE luminescence; active compounds read high; 0 = fully inhibited enzyme, 1 = untreated enzyme. activation factor at 5 µM. 96,000 tested, under 10 active. AID 1025, 2008;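 active = activation factor of at least 2 at 5 µM in the primary screen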;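 note: 0 = wells with 2.5 mM tranylcypromine and 1 = vehicle-only wells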
CYP2C19 inhib: blockers of cytochrome P450 2C19 activity – biochemical, luminescence, ADME assay, primary screen; P33261; CYP2C19 Supersomes, luciferin-H EGE luminescence, 30 min; inhibition, % at 5 µM; 21% of 96,000 active; AID 778, 2007;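 active = CYP2C19 inhibition above a set limit at 5 µM in the primary screen, cut at about 50% in these data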;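 note: plate controls were negative control wells for no effect and 2.5 mM tranylcypromine positive control for full effect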
CYP2C9 inh: blockers of cytochrome P450 2C9 activity – biochemical, luminescence, ADME assay, primary screen | 20% of 96,000 active | inhibition, % at 5 µM | CYP2C9 Supersomes, luciferin-H conversion | AID 777, 2007;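 active = blocking of liver enzyme CYP2C9 beyond about 50% at 5 µM, limit read from the data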
Target sequence (P11712 whole entry, looked up): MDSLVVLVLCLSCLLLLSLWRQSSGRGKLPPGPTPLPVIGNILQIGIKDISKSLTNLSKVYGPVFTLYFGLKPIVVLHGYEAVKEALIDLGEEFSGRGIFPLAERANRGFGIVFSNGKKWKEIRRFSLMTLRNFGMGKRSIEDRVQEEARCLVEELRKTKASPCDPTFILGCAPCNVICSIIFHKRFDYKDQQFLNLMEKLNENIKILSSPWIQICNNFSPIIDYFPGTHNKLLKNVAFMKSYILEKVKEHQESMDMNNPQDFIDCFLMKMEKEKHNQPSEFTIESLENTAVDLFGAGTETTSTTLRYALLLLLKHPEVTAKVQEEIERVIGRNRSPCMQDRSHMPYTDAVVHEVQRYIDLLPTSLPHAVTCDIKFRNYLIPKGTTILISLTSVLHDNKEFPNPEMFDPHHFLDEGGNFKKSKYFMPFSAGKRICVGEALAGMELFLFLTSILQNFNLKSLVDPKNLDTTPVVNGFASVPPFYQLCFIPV
Cav32 inh: Cav3.2 calcium influx blockers – cell-based, Fluo-4 calcium fluorescence, FDSS, MLSMR library, primary screen. Cav3.2-expressing cells; active compounds read low. B-score at 10 µM. 4% of 100,000 active. AID 449739, 2010;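 active = single-dose well whose peak fluorescence ratio is a statistical outlier from its plate by either plate-standardised score or position-corrected B-score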
CYP2C9 act: human CYP2C9 activators, primary screen, biochemical, luminescence. recombinant CYP2C9, luciferin-H conversion; active compounds read high; factor 1 = untreated enzyme, 0 = blocked. Cytochrome P450 2C9 (Homo sapiens), P11712. 1.4% of 96,000 active. AID 1024, 2008. activation factor at 5 µM;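 active = activation factor of 2 or more for CYP2C9 at a 5 µM dose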;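 note: 0 = sulfaphenazole-blocked wells and 1 = vehicle-only wells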
* marks the source's active call; other numbers are inactive results; nt = no result given. Rows were chosen to be rich in hits. Some 27% of all compounds tested hit in one or more screens of this group.

SMILES	CYP2C19 activ	CYP2C19 inhib	CYP2C9 inh	Cav32 inh	CYP2C9 act
N#Cc1cc(-c2ccccc2)c[nH]c1=O	1.1	-8.6	10.7	0.93	0.9
O=C(OCCN1C(=O)c2ccccc2C1=O)C1CCN(S(=O)(=O)c2cccs2)CC1	0.1	85.9*	96.6*	0.135	0
CC(=O)Nc1c(O)n(C)c2ccccc12	0.9	5.4	0.9	-0.0897	1
COc1cc(C(=O)NCc2ccco2)c(Br)c(OC)c1OC	0.6	39.0	-12.6	0.138	1.1
Cc1cc(C(=O)N2CCN(C(c3ccccc3)c3ccccc3)CC2)no1	0.6	42.5	35.0	-0.952	0.7
O=C(CN(C1CC1)S(=O)(=O)c1ccc(S(=O)(=O)NC2CCCCC2)cc1)Nc1ccccc1	0	97.2*	95.6*	-11.7*	0
COC(=O)c1ccccc1NC(=O)c1cccc(NC(=O)CSCc2ccccc2)c1C	1.2	-16.2	-35.1	-0.31	1.4
CCCC(=O)Nc1nnc(CC(=O)N2CCCC2)s1	0.9	5.2	-20.7	0.546	1.2
CN(C(=O)CSc1nnc(Nc2ccccc2)s1)c1c(N)n(Cc2ccccc2)c(=O)[nH]c1=O	0.7	25.9	64.1*	nt	0.4
O=C(COC(=O)c1cccs1)NCc1ccc2c(c1)OCO2	0.2	77.5*	69.4*	0.0645	0.3
Cc1cc(C(=O)NCCCn2ccnc2)cs1	0.1	88.4*	65.8*	0.14	0.3
COc1ccccc1-c1nnc(SCC(=O)c2ccc(C3CCCCC3)cc2)n1Cc1ccco1	0.2	79.7*	86.2*	-4.75*	0.1
CN(C)S(=O)(=O)c1ccc(N2CCN(S(=O)(=O)c3ccc(F)cc3)CC2)c(Cl)c1	0.9	11.5	10.9	-2.45	0.9
CCCC(=O)Nc1ccc2nc(SCC(=O)Nc3nccs3)sc2c1	0.8	20.1	8.4	-0.0102	0.9
Cc1ccc(N2C(=O)CSC2c2cccs2)cc1 (stereo not given)	0.2	76.6*	18.4	-0.245	0.8
O/N=C(/CCc1ccccc1)C1(O)CCCCC1	0.2	80.9*	59.4*	-3.53	0.4
CCC1Oc2ccc(C)cc2N(CC(=O)NCc2cc(OC)ccc2OC)C1=O (stereo not given)	0.3	73.3*	15.5	-1.54	0.8
O=C(CN1C(=O)C2C3C=CC(C3)C2C1=O)NCc1ccc2c(c1)OCO2 (stereo not given)	0.7	27.3	14.9	-0.726	0.9
Cn1c(=O)c2c(nc(SCCOc3ccc4ccc(=O)oc4c3)n2C)n(C)c1=O	1	1.3	2.2	nt	1
CCN(CC)C(=O)C(Cc1ccccc1)N1C(=O)c2ccccc2C1=O (stereo not given)	0.3	66.6*	52.8*	-0.314	0.5
C#CCOc1ccc(Br)cc1/C=N/O	0.4	64.2*	65.8*	-1.19	0.3
CSCCOC(=O)C1=C(C)NC(=O)CC1c1ccccc1Cl (stereo not given)	0.9	14.7	15.3	0.34	0.8
Cn1ccc2cc(NC(=O)Nc3cccnc3)ccc21	nt	nt	nt	0.173	nt
CCOC(=O)c1c(-c2ccccc2)csc1NC(=O)C1CCCO1 (stereo not given)	1	-3.7	15.6	0.0332	0.8
Cc1ccc(SCC(=O)NCc2ccco2)cc1	nt	nt	nt	0.417	nt
SMILES	CYP2C19 activ	CYP2C19 inhib	CYP2C9 inh	Cav32 inh	CYP2C9 act
Cc1ccc(-c2nc3cccnc3s2)cc1NS(=O)(=O)c1ccc2c(c1)OCCO2	1.1	-13.5	73.8*	0.0313	0.3
COCCSc1ccccc1C(=O)Nc1ccc2c(c1)OCCO2	0.9	11.5	12.6	-0.232	0.9
O=C(Oc1ccc(-c2cn3c(n2)SCC3)cc1)c1ccccc1	1.1	-10.1	-10.0	0.00828	1.1
O=C(CCOc1ccccc1)Nc1ccccc1	0.4	61.6*	13.6	-0.00833	0.9
CC(C)COCC1CC2(CC(C)C(=O)CC2=O)C(=O)O1 (stereo not given)	0.9	7.6	20.7	0.48	0.8
CSc1ccc(S(=O)(=O)Nc2ccc3c4c(cccc24)CC3)cc1	0	97.7*	-45.2	-1.4	1.5
COc1cc(C)ccc1OCCOCCOc1c(C)cc(C)cc1Br	nt	nt	nt	-2.27	nt
COc1cc(CCCN2C(N)=NC[C@H]2Cc2ccc(O)cc2)cc(OC)c1OC	nt	nt	nt	0.334	nt
CCc1c(C)sc(NC(=O)OC)c1C(=O)N1CCCCC1	0.5	52.5*	-1.7	nt	1
Cc1nnc(SCC(C)C)[nH]c1=O	0.9	9.2	20.2	0.092	0.8
Cc1ccc(-n2nc3c(c2NC(=O)c2ccccc2Br)CS(=O)C3)cc1 (stereo not given)	0.7	33.8	44.3	0.224	0.6
Cc1c(C(=O)Nc2ccccc2N2CCOCC2)sc2nc3n(c(=O)c12)CCC3	1	2.2	-3.4	nt	1
Cc1ccc(S(=O)(=O)N(C(=O)c2ccncc2)c2ccc(OC(=O)c3ccncc3)c3ccccc23)c(C)c1	0	97.3*	99.1*	-2.28	0
COC(=O)c1ccccc1NS(=O)(=O)c1ccc(O)c(C(=O)O)c1	0.9	8.9	90.6*	0.782	0.1
Cc1ccc2c(CC(=O)NCc3ccco3)coc2c1C	0	98.9*	-53.8	-9.36*	1.5
Cc1ccc(C(=O)COC(=O)c2ccccc2N2C(=O)C3C4CCC(C4)C3C2=O)cc1C (stereo not given)	1.1	-11.9	-1.1	0.557	1
COc1ccc(OC)c(-c2cc(C(=O)NCc3ccco3)no2)c1	0.9	8.8	-191.0	-0.527	2.9*
CC1CCN(Cc2c(C#N)c3ccccc3n2C)CC1	0.2	80.6*	11.9	-1.73	0.9
O=C(O)CCCC(=O)Nc1cccc2cccnc12	1	4.7	9.0	-0.0335	0.9
COCCCN1C(=O)c2[nH]nc(-c3cc(C)cc(C)c3O)c2C1c1ccc(O)c(OC)c1 (stereo not given)	0.1	87.3*	62.8*	nt	0.4
Cc1cc(NCCO)nc(N2CCOCC2)n1	1.2	-17.4	-2.4	0.641	1
CCC(Oc1ccc2c(c1)C(=O)CC(C)(C)O2)C(=O)NCCN1CCCCCC1 (stereo not given)	0.8	22.2	22.8	nt	0.8
CCOc1ccc2[nH]c(O)c(NC(C)=O)c2c1	1.1	-12.0	-6.9	2.36	1.1
O=C(c1cc2ccccc2oc1=O)N(Cc1cccs1)Cc1ccccc1Cl	nt	nt	nt	-7.12*	nt

Screening results as filed in PubChem BioAssay.
